# Test results published in PubChem BioAssay AID1645850 (National Center for Advancing Translational Sciences (NCATS), 2021).
# Results filed as inconclusive are left out. Unmarked numbers belong to inactive results. Calls come from the whole dose curve; as a rule, active = well fitted curve in the direction sought with a large enough effect in the repeat runs; inconclusive = weak or mixed curves, or another doubt; inactive = no such curve, though single readings can be large or run the other way.
# Assay: Comparison of Janus kinase inhibitors to block the type I interferon pathway in human skeletal muscle cells: CTG Counterscreen
# Details: human skeletal muscle cells viability, CellTiter-Glo ATP luminescence; series mostly up to 45.9 µM; activity change, negative = cytotoxicity: at the top concentration
# Text: Assay Submitter (PI): Travis B. Kinder Ph.D.
# National Center for Advancing Translational Sciences (NCATS)
# The family of Janus kinases (JAK1, JAK2, JAK3, TYK2) mediate signal transduction from cytokine receptors through phosphorylation and activation of intracellular signaling pathways and transcription factors. Small molecule antagonists of JAKs (jakinibs) have been developed with varying selectivity for the use in malignancies and immune regulation. […] We have assayed a library of 48 jakinibs for their ability to inhibit the JAK1/TYK2-dependent type I interferon (IFN) - major histocompatibility complex (MHC) class I pathway in human skeletal muscle cells genome-engineered to fuse a pro-luminescent HiBiT peptide to endogenous MHC class I.
# The assay utilized CRISPR/Cas9 genome-engineered immortalized human myoblasts, C25cl48, where a pro-luminescent reporter HiBit was fused to the C-terminus of endogenous MHC class I allele HLA-B*08:01 (HLA-B HiBit myoblasts) (Kinder et al., 2020). HiBit is an 11 amino acid fragment of NanoLuc luminescent reporter (Promega Corporation), and when complexed to the larger LgBit fragment, the reconstituted enzyme produces light in the presence of furimazine substrate. Briefly, HLA-B HiBit myoblasts were plated into 1536-well plates, treated with 4.0 ng/ml human IFN-beta and 48 jakinibs in an 11-point, 1:3 titration with a high final concentration of 46 uM. After 24 hrs of treatment, cells were assayed by CellTiter-Glo Luminescent Cell Viability Assay (Promega) and luminescence measured by a ViewLux 1430 Ultra HTS (Perkin Elmer).
# 1. Kinder TB, Dranchak PK, Inglese J. High-Throughput Screening to Identify Inhibitors of the Type I Interferon-Major Histocompatibility Complex Class I Pathway in Skeletal Muscle. ACS Chem Biol. 2020 Jul 17;15(7):1974-1986. doi: 10.1021/acschembio.0c00343
# PROTOCOL TABLE (as described by Inglese et al., 2007)
# SEQUENCE No. (e.g., 1, 2, 3, etc.); PARAMETER (e.g., Cells, Incubation, Reagent, etc.); VALUE; DESCRIPTION
# 1a; Cells; 5 uL; Seed 250 cells/well with a Multidrop Combi (Thermo Scientific) into two Greiner 1536 well white/solid bottom, high base, TC plates (789173-F) in 5 ul/well of growth medium (GM) without dexamethasone into columns 1+2
# 1b; Cells; 5 uL; Seed 250 cells/well with a Multidrop Combi (Thermo Scientific) into two Greiner 1536 well white/solid bottom, high base, TC plates (789173-F) in 5 ul/well of GM without dexamethasone + 4 ng/ml IFN-beta into columns 3 - 48. Add metal lids with gas-exchange holes.
# 2; Incubate; 30 min; Incubate at 37C, 5% CO2, 95% RH
# 3; Compounds; 23 nl; Transfer DMSO control and library compounds in DMSO with Pin Tool (Wako)
# 4; Incubate; 24 hrs; Incubate at 37C, 5% CO2, 95% RH
# 5; Dispense; 2.5 ul; Add CellTiter Glo lytic reagent with a BioRAPTR FRD (Beckman Coulter)
# 6; Incubate; 10 min; Incubate in the dark at ambient temperature for lysis
# 7; Detector; 5 sec; Measure luminescence with ViewLux 1430 Ultra HTS (Perkin Elmer). Settings: Exposure = 2 sec, Gain = High, Speed = Slow, Binning = 2X
# NOTES (numbers refer to sequence above)
# 1; HLA-B HiBit myoblasts cultured in GM - 4:1 ratio DMEM Glutamax (Thermo Fisher, 10566) : M199 (Thermo Fisher, 11150), 10% FBS (Hyclone Standard), 1% Pen/Strep, 50 ug/ml fetuin, 10 ng/ml hEGF, 1 ng/ml bhFGF, 10 ug/ml insulin, 0.4 ug/ml dexamethasone (supplements from Promocell, C-39360). […] Recombinant human IFN-beta (Peprotech, 300-02BC) was reconstituted in water, diluted in GM, and aliquots stored at -80C until day of use.
# 3; Control plate contained DMSO in columns 1 and 4, digitonin (Sigma, D141) cytotoxicity control in DMSO at 20 mM in column 2, and ruxolitinib (Selleckchem, S1378) inhibitor control in DMSO 16-point, 1:2 titration, high concentration = 17 mM in column 3. Digitonin and ruxolitinib stocks were reconstituted at 20 and 50 mM in DMSO and aliquots stored at -20C. […]
row,SMILES,"activity change, negative = cytotoxicity"
1,CNS(=O)(=O)CC1CCC(N(C)c2ncnc3[nH]ccc23)CC1 (configuration not stated),15%
2,NC(=O)c1cnc2[nH]ccc2c1NC1C2CC3C[C@H]1CC(O)(C3)C2 (some centres not stated),1.18%
3,CN(C)c1ccc(Nc2nc(N)n(C(=O)c3c(F)cccc3F)n2)cc1,-10.4%
4,O=C(Nc1ccnc(NC(=O)C2CC2)c1)c1c(Cl)cccc1Cl,8.25%
5,Cn1cc(Nc2nccc(N3C[C@H]4CC[C@@H](C3)N4C(=O)[C@@H]3CC3(F)F)n2)cn1,-24.6%
6,CC(C)(C)NS(=O)(=O)c1ccc(-c2ccc3[nH]nc(N)c3c2)cc1,15.9%
7,CC(C)(O)C(=O)N1CCN(c2ccc(C(F)(F)F)c(C3=C(c4c[nH]c5ccccc45)C(=O)NC3=O)c2)CC1,-7.18%
8,O=C(Nc1ccc(-c2ccnc(Nc3ccc(N4CCOCC4)cc3)n2)cc1)[C@@H]1CCCN1,12.2%
9,CCCS(=O)(=O)NC1CC(N(C)c2ncnc3[nH]ccc23)C1 (configuration not stated),5.82%
10,CN1CCN(c2cccc(Nc3nc4c(-c5ccc(S(C)(=O)=O)cc5)cccn4n3)c2)CC1,-4.5%
11,CCS(=O)(=O)N1CC(CC#N)(n2cc(-c3ncnc4[nH]ccc34)cn2)C1,1.82%
12,[2H]C([2H])([2H])NC(=O)c1nnc(NC(=O)C2CC2)cc1Nc1cccc(-c2ncn(C)n2)c1OC,-10.7%
13,C=CC(=O)Nc1ccc(F)c(-c2ncnc3[nH]cc(C(=O)OCC)c23)c1,3.28%
14,Cc1oncc1C(=O)Nc1ccc(C(F)(F)F)cc1,-6.1%
15,CC1(C)CN(C(=O)c2ccc(-c3cccc4nc(NC(=O)C5CC5)nn34)cc2)C1,7.08%
16,N#C/C(=C\c1ccc(O)c(O)c1)C(=O)NCc1ccccc1,1.73%
17,CC[C@@H]1CN(C(=O)NCC(F)(F)F)C[C@@H]1c1cnc2cnc3[nH]ccc3n12,-28.6%
18,CCS(=O)(=O)N1CCN(c2ccc(Nc3ncc(C(N)=O)c(NC4CC4)n3)cc2)CC1,1.99%
19,CC[C@@](C)(Nc1ccnc(-c2c[nH]c3ncccc23)n1)C(=O)NCC(F)(F)F,5.31%
20,N#CCNC(=O)c1ccc(-c2ccnc(Nc3ccc(N4CCOCC4)cc3)n2)cc1,-19.9%
21,COc1cc2ncnc(Nc3ccc(O)cc3)c2cc1OC,-2.03%
22,CC(C)(C)NC(=O)Nc1cccc(Nc2ncc(F)c(NC(C)(C)CO)n2)c1,6.2%
23,N#CC[C@H](C1CCCC1)n1cc(-c2ncnc3[nH]ccc23)cn1,8.46%
24,CC(C)(C)c1nc2c3cc[nH]c(=O)c3c3cc(F)ccc3c2[nH]1,-11.6%
25,Cc1cc(Nc2cc(CN3CCOCC3)c3nc(C)c(Cc4ccc(Cl)cc4F)n3n2)n[nH]1,-19%
26,C[C@@H]1CCN(C(=O)CC#N)C[C@@H]1N(C)c1ncnc2[nH]ccc12,3.19%
27,CCn1c(C(=O)N(C2CC2)C2CC2)cc2c3c(ncn3C)c(Nc3cc(C)n(C)n3)nc21,-17.3%
